ADAM10 inh – ADAM10 inhibition, QFRET primary screen; recombinant ADAM10, EDANS/DABCYL FRET peptide cleavage, 3 h; inhibition, % at 7 µM; hit rate 0.62% among 370,000; AID 720582;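 active means inhibition above a per-campaign cutoff equal to the mean of compounds falling between control-based bounds plus 3 SD, cut at about 20% in these data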;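 further: 0% = DMSO wells while the 100% control is not disclosed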
FAS TE block – blocks the thioesterase domain of human fatty acid synthase | P49327 | recombinant FAS-TE, OMFH fluorogenic substrate, fluorescence endpoint | inhibition, % at 15 µM | hit rate 0.67% among 360,000 | AID 602261;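 active means compounds whose normalised, plate-corrected inhibition of enzyme fluorescence in the single-dose primary screen is 50% or more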;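 further: 0% = DMSO with enzyme and 100% = substrate without enzyme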
NPR1 activator – GC-A (human) enzyme activation. HEK293 GC-A cells, cGMP TR-FRET, EC30 ANP; 0% at EC30 ANP, 100% saturating ANP. activation, % at 10 µM. hit rate 0.14% among 370,000. AID 1671463; in the data active means activation above about 40%
Target sequence (P16066 whole entry, looked up): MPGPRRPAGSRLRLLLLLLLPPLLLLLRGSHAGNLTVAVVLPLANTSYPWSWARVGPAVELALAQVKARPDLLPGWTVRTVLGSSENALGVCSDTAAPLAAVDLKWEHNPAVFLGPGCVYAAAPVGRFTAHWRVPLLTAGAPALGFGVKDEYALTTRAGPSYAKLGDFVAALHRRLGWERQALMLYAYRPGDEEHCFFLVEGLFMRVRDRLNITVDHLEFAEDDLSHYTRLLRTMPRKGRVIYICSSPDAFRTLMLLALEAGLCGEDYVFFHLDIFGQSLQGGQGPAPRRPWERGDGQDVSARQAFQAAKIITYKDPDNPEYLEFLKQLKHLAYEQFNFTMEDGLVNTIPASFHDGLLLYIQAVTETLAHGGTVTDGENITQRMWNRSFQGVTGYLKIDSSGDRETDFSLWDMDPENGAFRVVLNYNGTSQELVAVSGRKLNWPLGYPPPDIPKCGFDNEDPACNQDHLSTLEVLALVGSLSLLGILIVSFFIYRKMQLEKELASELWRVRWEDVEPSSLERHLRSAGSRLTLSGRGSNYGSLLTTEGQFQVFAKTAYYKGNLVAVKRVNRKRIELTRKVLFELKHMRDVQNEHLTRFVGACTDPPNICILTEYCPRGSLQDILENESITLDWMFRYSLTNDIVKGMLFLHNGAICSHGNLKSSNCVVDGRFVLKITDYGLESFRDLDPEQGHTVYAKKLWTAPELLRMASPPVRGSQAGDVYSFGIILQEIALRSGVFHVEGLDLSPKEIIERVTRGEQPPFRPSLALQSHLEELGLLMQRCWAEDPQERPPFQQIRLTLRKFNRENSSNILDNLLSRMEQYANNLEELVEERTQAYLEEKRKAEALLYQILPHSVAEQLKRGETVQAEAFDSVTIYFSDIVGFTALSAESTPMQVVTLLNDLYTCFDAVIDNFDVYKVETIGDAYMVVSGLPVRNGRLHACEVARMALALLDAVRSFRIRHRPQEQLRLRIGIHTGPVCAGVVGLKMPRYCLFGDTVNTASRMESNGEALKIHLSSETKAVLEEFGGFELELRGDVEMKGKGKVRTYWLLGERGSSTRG
ADAM17 inh – ADAM17 inhibition, QFRET primary screen | recombinant ADAM17, EDANS/DABCYL FRET peptide cleavage | AID 720648 | hit rate 0.83% among 370,000 | P78536 | inhibition, % at 6.95 µM;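 active means inhibition above the mean of compounds lying between control limits plus 3 SD, set per campaign, cut at about 8.5% in these data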;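 further: 0% = DMSO-only wells as the low control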
GC-B act – GC-B (human) receptor activation; P20594; HEK293-GC-B cells, CNP EC30, cGMP TR-FRET; 0% at EC30 CNP, 100% saturating CNP; activation, % at 10 µM; hit rate 0.11% among 370,000;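 active means activation at 10 µM reaching about 35% in either raw or pattern-adjusted values, limit read from the data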
ADAM10 confirm – confirmation of inhibitors of human ADAM10; ADAM10 QFRET peptide cleavage, EDANS fluorescence; hit rate 1% among 2,100; shares compounds with ADAM10 inh; inhibition, % at 6.95 µM;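 active means inhibition above about 20% chosen separately for each screening run, limit read from the data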;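 further: 0% = DMSO wells and 100% = marimastat wells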
ADAM17 ctr – counter-screen for ADAM10 exosite inhibitors: inhibitors of human ADAM17 | shares compounds with ADAM10 inh | ADAM17 QFRET peptide cleavage, EDANS fluorescence | inhibition, % at 6.95 µM | hit rate 0.5% among 2,100;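 active means mean triplicate inhibition above the solvent-only control wells' mean plus 3 SD, cut at about 12% in these data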;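 further: 0% = DMSO wells and 100% = marimastat wells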
ADAM10 counter – ADAM10 inhibition, counter-screen for ADAM17 exosite hits. shares compounds with ADAM17 inh. recombinant ADAM10, EDANS/DABCYL FRET peptide cleavage, 3 h. inhibition, % at 6.95 µM. AID 743256. hit rate 47% among 2,900;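 active means mean inhibition over the triplicate runs exceeds the activity threshold set in the earlier primary screen, cut at about 20% in these data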;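 further: 0% = DMSO wells and 100% = marimastat wells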
ADAM17 confirm – confirmation of inhibitors of human ADAM17. shares compounds with ADAM17 inh. recombinant ADAM17, EDANS/DABCYL QFRET peptide cleavage. inhibition, % at 6.95 µM. hit rate 65% among 2,900. AID 743257;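 active means mean inhibition across replicates above the hit cutoff set in the primary screen, cut at about 8.5% in these data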;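 further: 0% = DMSO wells and 100% = marimastat wells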
* hit, by the source's call; / = no result given. Hits are enriched below; roughly 2% of the tested compounds scored in any of these assays.

SMILES | ADAM10 inh | FAS TE block | NPR1 activator | ADAM17 inh | GC-B act | ADAM10 counter | ADAM17 confirm | others
O=C(NCCN1CCC2(CC1)C(=O)NCN2c1ccccc1)C(c1ccccc1)c1ccccc1 | -8.8 | / | -20.6 | -3.7 | -30.2 | / | /
O=C(NN=Cc1ccc(N(CCCl)CCCl)cc1)c1cc(=O)[nH]c(=O)[nH]1 | 5.2 | -1.4 | 8.5 | 5.9 | 3.8 | / | /
NP(=O)(OCCCCc1ccccc1)Oc1ccccc1Cl (centres undefined) | 9.4 | 3.3 | -0.8 | -2.5 | 3.5 | / | /
Cc1ccccc1CCC[C@H](CC1CCCCC1)CN(C)C(=O)Oc1ccccc1 | -3.1 | / | -4.4 | -5.9 | -0.6 | / | /
O=C(NN=Cc1ccc(N(CCCl)CCCl)cc1)C(=O)c1c[nH]c2ccccc12 | 10.7 | 17.6 | 2.6 | 14.5* | -2.5 | 11.1 | 13.4*
COP(=O)(C(=O)Nc1ccccc1)C(CC(C)C)NC(=O)OCc1ccccc1 (centres undefined) | 11.1 | / | -5.6 | -0.9 | 1.6 | / | /
O=P(NS(=O)(=O)c1ccccc1)(Oc1ccccc1)Oc1ccccc1 | 2.3 | -7.5 | 1.3 | 8.7* | -1.3 | -1.8 | 2.2
COc1ccc(OCC(=O)Nc2ccc(Cl)cc2C(=O)c2ccccc2)cc1 | 12.3 | 4.6 | -2.1 | 9.1* | -4.0 | -2.9 | -1.0
Cc1ccc(OCCOc2cccc(C=C3C(=O)NC(=O)NC3=O)c2)cc1 | 9.8 | 4.9 | 7.7 | 9.2* | -0.8 | -2.3 | -1.4
COc1ccccc1OCCCn1cc(C(C)=O)c2ccccc21 | 5.2 | 1.3 | -10.4 | 10.3* | -5.2 | -3.3 | 3.6
C=C(CO)CC1CC(O)[C@]2(C)OC3CC4OC5C[C@]6(C)O[C@]7(C)CCC8OC9C[C@]%10(C)OC%11C(C)=CC(=O)OC%11CC%10OC9C[C@@H](C)C8OC7CC6O[C@]5(C)C/C=C\C4OC3CC2O1 (some centres undefined) | -4.9 | 0.6 | 6.1 | -2.2 | 5.5 | / | /
S=C(NCCc1ccccc1)N1Cc2ccc(Br)cc2-n2nncc2C1 | 17.3 | 25.2 | 0.5 | 11.3* | -3.4 | 24.8* | 14.4*
CN1C(=O)C(=Cc2ccc(N3CCCCC3)o2)C(=O)N(C)C1=S | -1.6 | -22.1 | -0.4 | -2.3 | -3.6 | / | /
COC(=O)C1=C(c2ccc(-c3ccccc3)c(F)c2)C[C@@H]2CC[C@H]1N2C(=O)NCCNC(C)=O | 7.2 | -12.8 | -0.7 | 2.4 | 2.9 | / | /
COC(=O)C1=C(C(=O)OC)C2c3ccccc3C1c1ccccc12 | 11.9 | 4.0 | -9.8 | 10.7* | -5.2 | 7.2 | 3.1
CCC(c1nnnn1Cc1ccccc1)N1CCC2(CC1)C(=O)NCN2c1ccccc1 (centres undefined) | 2.4 | -6.2 | -4.5 | 10.2* | -6.6 | 18.3 | 11.9*
COC(=O)C1=C(c2ccc(-c3ccccc3)c(F)c2)C[C@@H]2CC[C@H]1N2C(=O)NCCOc1ccc(OC)cc1 | 40.4* | 24.1 | -1.8 | 22.2* | -0.9 | 20.5* | 11.6* | ADAM10 confirm=4.7;ADAM17 ctr=1.6
CCC(C)C1NC(=O)C(NC(=O)C(CC(C)C)N(C)C(=O)C2CCCN2C(=O)C(C)O)C(C)OC(=O)C(Cc2ccc(OC)cc2)N(C)C(=O)C2CCCN2C(=O)C(CC(C)C)NC(=O)[C@H](C)C(=O)[C@H](C(C)C)OC(=O)CC1O (some centres undefined) | 25.9* | 8.2 | 0.8 | 11.8* | 9.7 | 2.4 | 5.0 | ADAM10 confirm=-0.3;ADAM17 ctr=-0.7
O=S(=O)(c1ccc(Cl)cc1)N1Cc2cc(Br)ccc2-n2nncc2C1 | -4.5 | 19.4 | -4.4 | -0.7 | -5.4 | / | /
COC(=O)C1=C(c2cccc3c2S(=O)(=O)c2ccccc2-3)C[C@@H]2CC[C@H]1N2C(=O)N1CCOCC1 | -6.0 | -4.3 | -1.5 | -8.8 | 6.2 | / | /
O=C(CN1C(=O)[C@@H](Cc2ccccc2)N=C(c2ccccc2)c2ccccc21)NC1CCCCC1 | -0.9 | / | -20.9 | -2.8 | -27.3 | / | /
O=C(NCCN1CCC2(CC1)C(=O)NCN2c1ccccc1)c1cc(C(F)(F)F)ccc1C(F)(F)F | -1.1 | / | -4.6 | -1.3 | -2.6 | / | /
COC(=O)C1=C(c2ccc(OC(F)(F)F)cc2)C[C@@H]2CC[C@H]1N2C(=O)NCc1cccc2ccccc12 | 29.9* | 24.8 | -4.4 | 8.7* | -8.8 | 20.5* | 10.3*
O=C1NCN(c2ccccc2)C12CCN(C(CCc1ccccc1)c1nnnn1C1CCCC1)CC2 (centres undefined) | 8.2 | 13.0 | -4.1 | 8.8* | 0.3 | 9.0 | 9.4*
COC(=O)C(O)(c1ccc(NC(=S)NC(=O)c2ccc(Cl)cc2Cl)c(C)c1)C(F)(F)F (centres undefined) | 23.4* | -17.3 | -1.2 | 11.5* | 0.2 | 35.1* | 18.2* | ADAM10 confirm=7.8;ADAM17 ctr=2.2
SMILES | ADAM10 inh | FAS TE block | NPR1 activator | ADAM17 inh | GC-B act | ADAM10 counter | ADAM17 confirm | others
O=C1NCN(c2ccccc2)C12CCN(C(CCc1ccccc1)c1nnnn1C1CCCCC1)CC2 (centres undefined) | -5.3 | 29.1 | -3.0 | -1.7 | -0.8 | / | /
N#CC1c2ccccc2-n2nncc2CN1C(=O)c1ccc([N+](=O)[O-])o1 (centres undefined) | -1.0 | / | -0.1 | 0.4 | 4.9 | / | /
Cc1ccc(NP(=O)(Oc2ccccc2F)Oc2ccccc2F)cc1C | 25.9* | 32.0 | -3.6 | 9.6* | 1.9 | 22.9* | 11.9* | ADAM10 confirm=8.0;ADAM17 ctr=2.5
COC(=O)C1=C(c2ccc(OC(F)(F)F)cc2)C[C@@H]2CC[C@H]1N2C(=O)NCc1cc(C)oc1C(F)(F)F | 18.9 | 17.0 | -2.4 | 11.1* | 0.1 | 28.9* | 15.3*
COC(=O)C1=C(c2cccc(OCc3ccccc3)c2)C[C@@H]2CC[C@H]1N2C(=O)NCCOc1ccc(OC)cc1 | 25.8* | 17.6 | -4.5 | 10.2* | 0.2 | 19.3 | 13.8* | ADAM10 confirm=6.5;ADAM17 ctr=1.8
COC(=O)C1(N(C)c2ccccc2)CCN(Cc2ccccc2)CC1 | 0.4 | / | 4.5 | -0.6 | 1.2 | / | /
CCc1cc(OC)c(CCN)cc1OC | -6.5 | / | 0.0 | -0.9 | -0.1 | / | /
COC(=O)C(O)(c1ccc(NC(=S)NC(=O)c2ccc(Cl)cc2Cl)cc1)C(F)(F)F (centres undefined) | 16.4 | 18.3 | -7.1 | 7.1 | 4.5 | / | /
Cc1cc(C)cc(OCCOc2cccc(C=C3C(=O)NC(=O)NC3=O)c2)c1 | 0.7 | 9.4 | -4.1 | 0.3 | -1.3 | / | /

High-throughput results: PubChem, several laboratories
